# Experimental data: PubChem BioAssay (EPA / NIEHS)
# A structure can be active in one record and inactive in another. Calls of active or inactive are those of the source. How the source made its calls: active means hit-call score of the fitted dose curve at least 0.9, where 1 is the maximum; inactive means score below 0.9.
# Assays:
# [1] = target: Transcription factor E2F1 (Homo sapiens) (UniProt Q01094); assay: ATG_E2F_CIS: Attagene CIS-FACTORIAL HepG2 Assay for human E2F Transcription Factor 1 (AID 2282935); conditions: HepG2 Attagene cis-reporter, E2F reporter RNA transcripts; actives raise or lower the signal
# Transcription factor E2F1 (Homo sapiens), sequence (Q01094 whole entry, looked up): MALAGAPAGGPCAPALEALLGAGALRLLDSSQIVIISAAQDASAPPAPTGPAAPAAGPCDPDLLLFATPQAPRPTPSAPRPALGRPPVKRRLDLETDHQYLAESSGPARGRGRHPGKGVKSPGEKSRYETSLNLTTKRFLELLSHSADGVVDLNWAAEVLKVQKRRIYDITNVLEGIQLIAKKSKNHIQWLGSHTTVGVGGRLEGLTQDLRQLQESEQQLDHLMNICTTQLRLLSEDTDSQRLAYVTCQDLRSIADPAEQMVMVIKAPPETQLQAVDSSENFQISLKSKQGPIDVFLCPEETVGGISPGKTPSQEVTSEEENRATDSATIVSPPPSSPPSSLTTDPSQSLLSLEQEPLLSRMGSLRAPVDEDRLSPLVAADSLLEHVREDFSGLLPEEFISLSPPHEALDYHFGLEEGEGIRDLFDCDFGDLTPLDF
# In short: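 HepG2 cells transiently transfected with multiplexed cis-element reporter units, dosed for 24 h. Reporter mRNA measured by RT-PCR, 6-FAM primer-extension labeling, HpaI digestion and capillary electrophoresis; bidirectional fit versus DMSO baseline.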
# [2] = ATG_E_Box_CIS: Attagene CIS-FACTORIAL HepG2 Assay for human Enhancer Box (E-box) (AID 2282936); conditions: HepG2 E-box cis-reporter transcription, actives raise or lower the signal
# In short: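 HepG2 cells transiently transfected with multiplexed cis-element reporter units sensing endogenous transcription factor activity; 24 h compound exposure. Reporter mRNA measured by RT-PCR, 6-FAM primer extension, HpaI digestion and capillary electrophoresis; bidirectional fit versus DMSO.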
# [3] = ATG_M_61_CIS: Attagene CIS-FACTORIAL HepG2 Assay for M61 Transcription Factor (Internal Marker) (AID 2282937); conditions: HepG2 Attagene CIS-FACTORIAL M61 internal marker reporter; actives raise or lower the signal
# In short: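 HepG2 cells transiently transfected with multiplexed cis-promoter reporter units reporting endogenous transcription factor activity, measured 24 h after dosing. Reporter mRNA quantified by RT-PCR and capillary electrophoresis; bidirectional fit against DMSO baseline.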
# [4] = ATG_EGR_CIS: Attagene CIS-FACTORIAL HepG2 Assay for human Early Growth Response 1 (EGR1) (AID 2282938); conditions: HepG2 Attagene CIS-FACTORIAL EGR reporter mRNA; actives raise or lower the signal
# In short: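 HepG2 cells transiently transfected with cis-element-driven multiplexed reporter units, dosed for 24 h. EGR1-element reporter mRNA quantified by RT-PCR, 6-FAM labelling, HpaI digestion and capillary electrophoresis; bidirectional fit versus DMSO.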
# [5] = ATG_M_19_CIS: Attagene CIS-FACTORIAL HepG2 Assay for M19 Transcription Factor (Internal Marker) (AID 2282939); conditions: HepG2 Attagene CIS-FACTORIAL M19 internal marker reporter; actives raise or lower the signal
# In short: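 HepG2 cells transiently transfected with cis-regulated multiple reporter transcription units were dosed for 24 h; reporter mRNA was quantified by RT-PCR, 6-FAM primer-extension labelling, HpaI digestion and capillary electrophoresis, with bidirectional fitting against DMSO baseline.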
# [6] = ATG_ERE_CIS: Attagene CIS-FACTORIAL HepG2 Assay for Estrogen Response Element (ERE) (AID 2282940); conditions: HepG2 ERE cis-reporter, Attagene RNA transcript; actives raise or lower the signal
# In short: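 HepG2 cells transiently transfected with cis-promoter-driven multiplexed reporter transcription units report endogenous TF activity. After 24 h compound exposure, reporter mRNA is quantified by RT-PCR with capillary electrophoresis fluorescence; bidirectional fitting versus DMSO baseline.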
# [7] = ATG_Ets_CIS: Attagene CIS-FACTORIAL HepG2 Assay for human Erythroblast Transformation Specific (ETS) (AID 2282941); conditions: HepG2 ETS cis-reporter transcription, actives raise or lower the signal
# In short: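 Human HepG2 hepatoma cells were transiently transfected with promoter-driven reporter constructs and treated for 24 hours. Reporter transcripts were quantified by RT-PCR with fluorescent primer extension; bidirectional curve fitting used DMSO as reference.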
# [8] = target: Hepatocyte nuclear factor 3-beta (Homo sapiens) (UniProt Q9Y261); assay: ATG_FoxA2_CIS: Attagene CIS-FACTORIAL HepG2 Assay for human Forkhead box A2 (FOXA2) (AID 2282942); conditions: HepG2 cis-reporter transcription factor activity, 24 h; actives raise or lower the signal
# Hepatocyte nuclear factor 3-beta (Homo sapiens), sequence (Q9Y261 whole entry, looked up): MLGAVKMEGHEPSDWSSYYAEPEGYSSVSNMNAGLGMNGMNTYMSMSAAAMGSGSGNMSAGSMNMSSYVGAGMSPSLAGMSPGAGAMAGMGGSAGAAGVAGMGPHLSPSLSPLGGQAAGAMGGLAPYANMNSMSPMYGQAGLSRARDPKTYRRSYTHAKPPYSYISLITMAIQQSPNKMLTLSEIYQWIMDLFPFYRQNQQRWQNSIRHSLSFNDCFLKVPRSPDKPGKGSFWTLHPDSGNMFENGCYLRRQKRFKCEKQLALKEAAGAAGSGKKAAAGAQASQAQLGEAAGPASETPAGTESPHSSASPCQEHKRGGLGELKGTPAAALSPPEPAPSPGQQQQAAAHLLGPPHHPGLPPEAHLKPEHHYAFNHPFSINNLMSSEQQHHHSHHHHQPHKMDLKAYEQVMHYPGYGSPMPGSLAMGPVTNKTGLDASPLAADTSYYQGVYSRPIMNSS
# In short: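 HepG2 transiently transfected with a multiplexed cis-promoter reporter library read endogenous FOXA2 activity. After 24 h compound exposure, reporter mRNA was quantified by RT-PCR, HpaI digestion and capillary electrophoresis. Bidirectional fit against DMSO.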
# [9] = ATG_FoxO_CIS: Attagene CIS-FACTORIAL HepG2 Assay for human Forkhead box O (FoxO) (AID 2282943); conditions: HepG2 Attagene cis-reporter, FoxO element, mRNA; actives raise or lower the signal
# In short: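 24 h chemical exposure, HepG2 with transient cis-MRTU transfection. RNA extraction, oligo(dT) RT, reporter-specific PCR, primer-extension labelling, HpaI digestion, CE fragment analysis; bidirectional fit, DMSO baseline.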
# [10] = ATG_GATA_CIS: Attagene CIS-FACTORIAL HepG2 Assay for human GATA Binding Protein (AID 2282944); conditions: HepG2 GATA cis-element reporter, Attagene multiplex mRNA; actives raise or lower the signal
# In short: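 HepG2 cells transiently transfected with multiplexed cis-element reporter units reflecting endogenous transcription factor activity; reporter mRNA measured after 24 h dosing by RT-PCR, 6-FAM labeling, HpaI digestion and capillary electrophoresis. Bidirectional fitting versus DMSO baseline.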
SMILES,outcome [1],AC50 [2],outcome [2],outcome [3],AC50 [4],outcome [4],AC50 [5],outcome [5],AC50 [6],outcome [6],AC50 [7],outcome [7],outcome [8],AC50 [9],outcome [9],AC50 [10],outcome [10],AC50 [1]
OCCCC(F)(F)C(F)(F)C(F)(F)C(F)(F)C(F)(F)C(F)(F)C(F)(F)F,inactive,72.9 µM (active),inactive,inactive,80.6 µM (active),inactive,264 µM (active),inactive,19.9 µM (active),inactive,50 µM (active),inactive,inactive,65.3 µM (active),inactive,78.9 µM (active),inactive,
CCc1ccc(C(c2ccc(CC)cc2)C(Cl)Cl)cc1,inactive,,inactive,inactive,,inactive,,inactive,40.1 µM (active),,,inactive,inactive,,inactive,,inactive,
COC(=O)CCC(F)(F)C(F)(F)C(F)(F)C(F)(F)F,inactive,,inactive,inactive,,inactive,,inactive,6.98 µM (active),,,inactive,inactive,,inactive,,inactive,
O=C(O)C(F)(OC(F)(F)C(F)(OC(F)(F)C(F)(F)C(F)(F)F)C(F)(F)F)C(F)(F)F (configuration not stated),inactive,,inactive,inactive,,inactive,,inactive,,inactive,,inactive,inactive,,inactive,,inactive,
CC(Cc1ccc(O)c(O)c1)C(C)Cc1ccc(O)c(O)c1 (configuration not stated),,,inactive,inactive,20.5 µM (active),,,inactive,8.81 µM (active),,,inactive,inactive,,inactive,,inactive,33.4 µM (active)
FC(F)(F)C(F)(F)C(F)(F)C(F)(F)CCI,inactive,,inactive,inactive,,inactive,,inactive,16.3 µM (active),inactive,,inactive,inactive,,inactive,,inactive,
CCCCOCCOCCOC(=O)CCCCC(=O)OCCOCCOCCCC,inactive,,inactive,inactive,,inactive,,inactive,,inactive,,inactive,inactive,,inactive,,inactive,
CCCCC(CC)COP(=O)(O)OCC(CC)CCCC (configuration not stated),inactive,,inactive,inactive,,inactive,,inactive,,inactive,,inactive,inactive,,inactive,,inactive,
NC(=O)C(F)(F)C(F)(F)C(F)(F)C(F)(F)F,inactive,,inactive,inactive,,inactive,,inactive,,inactive,,inactive,inactive,,inactive,,inactive,
CCO[Si](CCC(F)(F)C(F)(F)C(F)(F)C(F)(F)C(F)(F)C(F)(F)F)(OCC)OCC,inactive,,inactive,inactive,,inactive,,inactive,,inactive,,inactive,inactive,,inactive,,inactive,
O=C(O)C(F)(F)C(F)(F)C(F)(F)C(F)(F)C(F)(F)C(F)(F)C(F)(F)C(F)(F)C(F)(F)C(F)(F)C(F)(F)C(F)(F)F,inactive,,inactive,inactive,,inactive,,inactive,,inactive,,inactive,inactive,,inactive,,inactive,
OCC(F)(F)C(F)(F)C(F)(F)F,inactive,,inactive,inactive,,inactive,,inactive,,inactive,,inactive,inactive,,inactive,,inactive,
O=S(=O)(OCC(F)F)C(F)(F)F,inactive,,inactive,inactive,,inactive,,inactive,,inactive,,inactive,inactive,,inactive,,inactive,
O=C(C=Cc1ccccc1)OCC=Cc1ccccc1,inactive,,inactive,inactive,,inactive,,inactive,,inactive,,inactive,inactive,,inactive,,inactive,
FC(F)(I)C(F)(F)C(F)(F)C(F)(F)I,inactive,,inactive,inactive,,inactive,,inactive,0.291 µM (active),,,inactive,inactive,,inactive,,inactive,
OC[C@@H](O)[C@@H](O)[C@H](O)[C@@H](O)CO,,,inactive,inactive,,inactive,,inactive,30.6 µM (active),inactive,,inactive,inactive,,inactive,,inactive,
CC(C)(C)c1ccc(OC2CCCCC2O)cc1 (configuration not stated),inactive,,inactive,inactive,,inactive,,inactive,,inactive,,inactive,inactive,,inactive,,inactive,
Nc1ccc(Oc2cccc(Oc3ccc(N)cc3)c2)cc1,,179 µM (active),,inactive,26.2 µM (active),,51.5 µM (active),,,inactive,112 µM (active),,inactive,163 µM (active),,135 µM (active),,
CC/C=C\CCOC(=O)c1ccccc1,inactive,,inactive,inactive,,inactive,,inactive,,inactive,,inactive,inactive,,inactive,,inactive,
N=C(N)C(F)(F)C(F)(F)C(F)(F)C(F)(F)C(F)(F)C(F)(F)C(F)(F)F,,68.5 µM (active),,inactive,,inactive,,inactive,38.6 µM (active),,,inactive,inactive,,inactive,243 µM (active),,199 µM (active)
C=CC(F)(F)C(F)(F)C(F)(F)C(F)(F)C(F)(F)C(F)(F)C(F)(F)C(F)(F)F,inactive,,inactive,inactive,,inactive,,inactive,,inactive,,inactive,inactive,,inactive,,inactive,
COC(=O)C1CCC(C(=O)OC)CC1 (configuration not stated),,,inactive,inactive,,inactive,,inactive,20.5 µM (active),inactive,,inactive,inactive,,inactive,,inactive,
